From PubChem BioAssay (NCI)
Compounds without any hit were thinned out: in the full panel of roughly 79,000, 15% have a hit. Calls of active or inactive are those of the source. No stated cut-off is given here; in the data, active means growth inhibition above about 70%; inactive means the rest.

Legend:
[1] = NCI Yeast Anticancer Drug Screen. Data for the rad50 strain (AID 155);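 further: 0% = growth of vehicle-only cultures of the same strain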; settings: S. cerevisiae rad50 strain growth inhibition; at 50.0 µM; stronger effect = higher value
Outline: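 A DNA repair-deficient yeast mutant serves as the test organism; compound-induced growth inhibition is calculated against vehicle-treated cells.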

[2] = NCI Yeast Anticancer Drug Screen. Data for the mec2-1 strain (AID 157); settings: S. cerevisiae mec2-1 strain, at 50.0 µM, stronger effect = higher value
Outline: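 Compounds were applied to mec2-1 yeast cells. Their growth was then compared with that of vehicle-treated cultures to give growth inhibition.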

[3] = NCI Yeast Anticancer Drug Screen. Data for the sgs1 mgt1 strain (AID 161);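 further: 0% = growth of cultures given vehicle only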; settings: S. cerevisiae sgs1 mgt1 strain, at 50.0 µM, stronger effect = higher value
Outline: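 This yeast growth screen uses a strain with defined DNA-repair lesions; compound-treated growth is compared with vehicle-treated growth.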

[4] = NCI Yeast Anticancer Drug Screen. Data for the cln2 rad14 strain (AID 165);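 further: 0% = growth equal to vehicle treated cultures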; settings: S. cerevisiae cln2 rad14 strain, at 50.0 µM, stronger effect = higher value
Outline: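 Strain: cln2 rad14 yeast, altered in cell cycle control and DNA damage repair. Read-out: growth inhibition vs vehicle.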

[5] = NCI Yeast Anticancer Drug Screen. Data for the bub3 strain (AID 167); settings: S. cerevisiae bub3 mutant strain, at 50.0 µM, stronger effect = higher value
Outline: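 Inhibition values come from growth of compound-treated mutant yeast normalised to vehicle-treated controls.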

[6] = NCI Yeast Anticancer Drug Screen. Data for the mlh1 rad18 strain (AID 175); settings: S. cerevisiae mlh1 rad18 strain growth inhibition; at 50.0 µM; stronger effect = higher value
Outline: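 A repair-deficient yeast strain is exposed to test compound, and growth is scored relative to vehicle-treated controls.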

Measured: growth inhibition

Cc1cn(C2CC(N=[N+]=[N-])C(CO)O2)c(=O)[nH]c1=O (stereo unspecified)
inactive: [1] -0.7% | [2] -0.4% | [3] -39.5% | [4] 14.1% | [5] 0.05% | [6] -15.6%

NC1=NN(c2c(Cl)cc(Cl)cc2Cl)C(=O)C1
inactive: [1] 21.9% | [2] -3.8% | [3] 17.6% | [4] 33.3% | [5] 33% | [6] 39.6%

COc1c(OC)c(C(C)C)c2c(c1C(=O)O)C(=O)OC2=O
inactive: [1] -5.6% | [2] 10.9% | [3] 11.2% | [4] -14.9% | [5] -7.5% | [6] -7.75%

NCCN(Cc1ccccc1)C1CC1
inactive: [1] 5.4% | [2] -33.6% | [3] 9.35% | [4] 15.3% | [5] -16.2% | [6] -1.05%

CC(C)C1CC(C)(C)C2CC3OC(C(C)C)CC(C)(C)C3CC2O1 (stereo unspecified)
inactive: [1] -12.1% | [2] -3% | [3] 2.75% | [4] -2.65% | [5] -10.3% | [6] 1.35%

COC(C)C(NC=O)C(=O)O (stereo unspecified)
inactive: [1] 18.8% | [2] 10.9% | [3] 7.45% | [4] 8.65% | [5] 9.95% | [6] 1.9%

CC(C)C1CC[N-]CC1.CC(C)C1CC[N-]CC1.[Cl][Pt+2][Cl]
active: [1] 82.6% | [3] 86.3% | [6] 75.4%
inactive: [2] 48% | [4] 18.9% | [5] 36.6%

O=C1C=CC2(CC=CCC2)CC1 (stereo unspecified)
inactive: [1] 5.25% | [2] -8.4% | [3] -1.6% | [4] -23.4% | [5] -11.8% | [6] 0.55%

CCCC(CCC(C)=O)[N+](=O)[O-] (stereo unspecified)
inactive: [1] -9.05% | [2] -3.15% | [3] -8.85% | [4] -14.2% | [5] 1% | [6] 12%

COc1ccc(CC(C)SC(CC(=O)O)C(=O)O)cc1 (stereo unspecified)
inactive: [1] 3.45% | [2] -1% | [3] 16.4% | [4] -37.9% | [5] 7.95% | [6] -8.2%

O=[N+]([O-])c1ccc(C2ON=C(c3ccccc3)N2C23CC4CC(CC(C4)C2)C3)cc1 (stereo unspecified)
inactive: [1] -12.6% | [2] -9% | [3] -6.1% | [4] 25.5% | [5] -6.5% | [6] -28.4%

CCCCCCC[CH2][Sn]1([CH2]CCCCCCC)[O]C2C(CO)OC(n3ccc4c(N)ncnc43)C2[O]1 (stereo unspecified)
active: [4] 70.2%
inactive: [1] -0.4% | [2] 15.2% | [3] 18.1% | [5] 4.45% | [6] -0.85%

CCOC(=O)c1nc2cc(C(F)(F)F)ccc2nc1Nc1ccc(OC)c(OC)c1
inactive: [1] -18.1% | [2] -6.15% | [3] -16.9% | [4] -12.4% | [5] -12.8% | [6] -14%

CCOC(=O)C1=C(C)NC(C)=C(C(=O)OCC)C1C
inactive: [1] -29.1% | [2] -35.9% | [3] 4.5% | [4] -10.5% | [5] -22.1% | [6] -6.8%

Cc1nn(C(=O)CC(=O)Nc2ccc(Cl)cc2)c(C)c1N=Nc1ccccc1F
inactive: [1] -40% | [2] -25.5% | [3] -60.6% | [4] -12.4% | [5] -28.4% | [6] -43%

COC(=O)c1s/c(=N\C(=S)N(C)C)n(-c2ccccc2)c1C(=O)OC
inactive: [1] 5.3% | [2] 20.2% | [3] -0.1% | [4] 15.2% | [5] -8.85% | [6] 11.2%

O=C(O)C=C1CCCCC1
inactive: [1] 4.35% | [2] -4.2% | [3] 20% | [4] 10.4% | [5] 11.9% | [6] -1.1%

CC1=CCCC(C)(C)C1/C=C/C(C)=N/NC(=O)Nc1ccccc1 (stereo unspecified)
inactive: [1] 32.2% | [2] -6.2% | [3] 0.25% | [4] -8.85% | [5] 8.85% | [6] 16.4%

O=C/C(=C1/C=Cc2cc([N+](=O)[O-])ccc2S1)c1ccccc1
inactive: [1] -6.5% | [2] -18.8% | [3] -11% | [4] -14.8% | [5] -9.05% | [6] -6.6%

COC(=O)c1ccc2c(c1)CC1(C2)Cc2cc3c(cc2C1=O)CCC3 (stereo unspecified)
inactive: [1] -3.35% | [2] -37.8% | [3] -0.5% | [4] -3.15% | [5] 14.3% | [6] -5.3%

CC1(C)OC2C(COC(=O)c3ccc([N+](=O)[O-])cc3)OC(NC(=O)N(CCCl)N=O)C2O1 (stereo unspecified)
active: [6] 81.5%
inactive: [1] -34.4% | [2] -21.2% | [3] -20.9% | [4] -11.2% | [5] -36.5%

CC(O)CN(Cc1ccccc1)CC(C)O (stereo unspecified)
inactive: [1] 8.1% | [2] 28.9% | [3] -6.7% | [4] -22.9% | [5] -3.5% | [6] -14.9%

O=C(O)Cc1ccc(Br)cc1
inactive: [1] 29.4% | [2] -8.95% | [3] 11.9% | [4] 10.8% | [5] 1.1% | [6] 5.7%

CS(=O)(=O)OCCOc1ccccc1
inactive: [1] 1.15% | [2] -0.45% | [3] 0.95% | [4] -32% | [5] 9.15% | [6] 8.05%

O=P1(O)c2ccccc2CCc2ccccc21
inactive: [1] 10.1% | [2] -14.6% | [3] 3.7% | [4] 29.8% | [5] -11% | [6] 3.4%

Clc1ccc2c(c1)C(Nc1cc3c4ccccc4ccc3c3ccccc13)c1cc(Cl)cc(Cl)c1-2 (stereo unspecified)
inactive: [1] 51.2% | [2] -1.25% | [3] 22.6% | [4] 21.1% | [5] 9.3% | [6] 12.2%

OC(c1ccccc1)c1c(-c2ccccc2)[nH]c(-c2ccccc2)c1C(O)c1ccccc1 (stereo unspecified)
inactive: [1] 1% | [2] 14.8% | [3] -6.5% | [4] 22.2% | [5] -23.3% | [6] -6.9%

CSCCC(N)C(=O)NCCS(=O)(=O)O (stereo unspecified)
inactive: [1] -22.4% | [2] 1% | [3] 14.8% | [4] -8% | [5] 17.1% | [6] 8.25%

CC(C)c1ccc(/C=C2\CCC/C(=C\c3ccc(C(C)C)cc3)C2=O)cc1
inactive: [1] -6.7% | [2] -17.1% | [3] 9.5% | [4] -12.2% | [5] -20.4% | [6] -3.5%

C=C1C(=O)O[C@@H]2[C@H]3[C@H](C)C(=O)C=C[C@]3(C)CC[C@@H]12
inactive: [1] 21.3% | [2] -24.9% | [3] 39% | [4] 13.4% | [5] 8.95% | [6] -23.6%

CO/C(=N\N=C\c1cccc(C(F)(F)F)c1)c1ccncc1
inactive: [1] 27.3% | [2] 6.4% | [3] -2.2% | [4] -6.05% | [5] 5.1% | [6] 12.2%

CCN(CC)c1ccc(N)cc1
inactive: [1] -4.05% | [2] -9.9% | [3] 26.1% | [4] -4.4% | [5] -3.1% | [6] 35.1%

COc1ccc(OC(=O)Nc2cccc(Cl)c2)cc1
inactive: [1] 8.4% | [2] 39.1% | [3] 29.8% | [4] -11.3% | [5] 31.4% | [6] 55.6%

CC1(C)CC(C2CC(C)(C)CC(C)(C)[C@H]2O)[C@@H](O)C(C)(C)C1 (stereo partly specified)
inactive: [1] -17.3% | [2] -2.3% | [3] -2.1% | [4] -13.2% | [5] -25.8% | [6] -19.9%

C[Si](C)(C)c1ccc(C(N)=O)cc1
inactive: [1] 14.4% | [2] 16.4% | [3] 3.3% | [4] 8.3% | [5] 8.65% | [6] 8.7%

Cc1ccc(S(=O)(=O)OCC(c2ccc(Cl)cc2)c2ccccc2Cl)cc1 (stereo unspecified)
inactive: [1] 14.6% | [2] 1.9% | [3] 3.6% | [4] 11.4% | [5] -1.15% | [6] 1.85%

O=c1[nH]nc(-c2ccccc2)n1-n1cccc1
inactive: [1] -9.25% | [2] -26.1% | [3] -5.95% | [4] -3.6% | [5] -12.3% | [6] -6.25%

COc1ccc(/C(Cl)=C(\C=O)c2ccc(Cl)c(Cl)c2)cc1OC
inactive: [1] 28.1% | [2] 11.2% | [3] 27.5% | [4] -34.6% | [5] 0.7% | [6] 43.1%

CNc1ccc2c(c1)C(=O)c1ccccc1-2
inactive: [1] 11.1% | [2] 14.4% | [3] -5.55% | [4] 19.9% | [5] 1.35% | [6] -11.4%

CC(C)(O)CC(C)(c1ccccc1)c1ccccc1
inactive: [1] -9.95% | [2] 0.75% | [3] -1.25% | [4] -39% | [5] -13.1% | [6] -15.2%

CC(=O)Oc1ccccc1C=C(C(=O)O)C(=O)O
inactive: [1] -7.7% | [2] -11.5% | [3] -8.1% | [4] -20.7% | [5] -9.2% | [6] -10.9%
